Results taken from the supplement of paper PMC10849652.
Of roughly 7,900 targets only a part is listed; those with a hit were picked by preference. About 0.6% of all pairs of compound and target were hits.

How the values were obtained:
Test in all cases: log2 fold change, soluble protein after heating vs DMSO (PISA); higher = thermal stabilisation; K562 cells, 10 uM, 30 min; active = over 0.2 and 3.5 SD of the protein, either way, in both replicates (recomputed)
[1] = compound: CC1=C(C=C(C=C1)NC(=O)C2=CC(=CC=C2)C(C)(C)C#N)NC3=CC4=C(C=C3)N=CN(C4=O)C
In short: (§1)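 K562 cells (2×10^6 cells/mL) were treated with 10 μM compound for 30 min, and aliquots were heated for 3 min over 48°C-58°C. Pooled aliquots were extracted in PBS with 0.5% NP-40 at 4°C, and the supernatant after 21,000xg for 90 min was measured by TMTpro 16plex LC-MS/MS with channel sums equalised. Reported thermal stability, relative to control samples and from duplicates, is a log2 fold change.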

[2] = compound: CC1=C(C=C(C=C1)NC(=O)C2=CC(=CC=C2)N(C)C)NC(=O)C3=CC=C(C=C3)O
In short: as §1

[3] = compound: CC1=CC=C(C=C1)SC2=C3C=C(SC3=CN=C2)C(=O)N
In short: as §1

[4] = compound: CC1=NC(=CC=C1)C2=C(N=C(N2)C(C)(C)C)C3=CC4=NC=CN=C4C=C3
In short: as §1

[5] = compound: CCCCN(Cc1ccc(C(=O)NO)cc1)C(=O)Nc1ccccc1 [Nexturastat A]
In short: as §1

[6] = compound: CCCS(=O)(=O)Nc1ccc(F)c(C(=O)c2c[nH]c3ncc(-c4ccc(Cl)cc4)cc23)c1F [vemurafenib]
In short: as §1

[7] = compound: CCCS(=O)(=O)Nc1ccc(F)c(C(=O)c2c[nH]c3ncc(Cl)cc23)c1F
In short: as §1

[8] = compound: CCCc1cc(C)[nH]c(=O)c1CNC(=O)c1cc(-c2ccnc(N3CCN(C)CC3)c2)cc2c1cnn2C(C)C
In short: as §1

[9] = compound: CCN(CC)Cc1ccc2cc(COC(=O)Nc3ccc(C(=O)NO)cc3)ccc2c1 [givinostat]
In short: as §1

[10] = compound: CCN(CCCOc1ccc2c(Nc3cc(CC(=O)Nc4cccc(F)c4)[nH]n3)ncnc2c1)CCOP(=O)(O)O [barasertib]
In short: as §1

[11] = compound: CC[C@@H]1C(=O)N(C)c2cnc(Nc3ccc(C(=O)NC4CCN(C)CC4)cc3OC)nc2N1C1CCCC1
In short: as §1

[12] = compound: CC[C@@H]1C(=O)N(C)c2cnc(Nc3ccc(C(=O)N[C@H]4CC[C@H](N5CCN(CC6CC6)CC5)CC4)cc3OC)nc2N1C(C)C [volasertib]
In short: as §1

[13] = compound: CC[C@H](C)N1C=C(C2=C(C=C(C=C21)C3=CN=C(C=C3)N4CCNCC4)C(=O)NCC5=C(C=C(NC5=O)C)C)C
In short: as §1

[14] = compound: CC[C@H](C)[C@@H](C(=O)N[C@@H]([C@@H](C)O)C(=O)N[C@@H](CC(C)C)C(=O)[C@]1(CO1)C)NC(=O)[C@H]([C@@H](C)CC)N(C)C(=O)C [epoxomicin]
In short: as §1

[15] = compound: CCn1c(C(=O)N(C2CC2)C2CC2)cc2c3c(ncn3C)c(Nc3cc(C)n(C)n3)nc21
In short: as §1

[16] = compound: CCn1cc(-c2ccnc3[nH]c(-c4cccc(CN(C)C)c4)cc23)c(-c2ccc(NC(=O)N(C)C)cc2)n1
In short: as §1

[17] = compound: CN(C)CC(=O)Nc1ccc2[nH]c(=O)c3ccccc3c2c1
In short: as §1

[18] = compound: CN(CCOC1=CC=C(C=C1)C[C@H]2C(=O)NC(=O)S2)C3=CC=CC=N3 (racemic) [rosiglitazone]
In short: as §1

[19] = compound: CN1C2=C(C3=C1C(=O)N(N=C3)CC4=CC(=CC=C4)N)SC(=C2)S(=O)C
In short: as §1

[20] = compound: CN1CCC(CNc2ccc3ncc(-c4cccc(OC(F)(F)F)c4)n3n2)CC1
In short: as §1

Measured: log2 fold change

TAF9 (UniProt Q16594)
Chain of UniProt Q16594 (Q16594 whole entry, looked up): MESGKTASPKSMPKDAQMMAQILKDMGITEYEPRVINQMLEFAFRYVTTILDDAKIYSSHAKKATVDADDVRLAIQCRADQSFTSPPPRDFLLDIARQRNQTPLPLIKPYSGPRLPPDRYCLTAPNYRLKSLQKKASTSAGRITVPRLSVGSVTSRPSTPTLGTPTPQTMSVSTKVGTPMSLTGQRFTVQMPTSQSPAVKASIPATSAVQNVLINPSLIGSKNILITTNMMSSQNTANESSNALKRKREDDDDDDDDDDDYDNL
inactive: [1] 0.125 | [2] -0.007 | [3] -0.092 | [4] 0.018 | [5] 0 | [6] -0.017 | [7] -0.097 | [8] 0.02 | [9] 0.019 | [10] -0.019 | [11] -0.028 | [12] 0.095 | [13] -0.029 | [14] 0.12 | [15] 0.025 | [16] 0.034 | [17] -0.021 | [18] -0.001 | [19] 0.061 | [20] 0.077

SNX9 (UniProt Q9Y5X1)
Chain of UniProt Q9Y5X1 (Q9Y5X1 whole entry, looked up): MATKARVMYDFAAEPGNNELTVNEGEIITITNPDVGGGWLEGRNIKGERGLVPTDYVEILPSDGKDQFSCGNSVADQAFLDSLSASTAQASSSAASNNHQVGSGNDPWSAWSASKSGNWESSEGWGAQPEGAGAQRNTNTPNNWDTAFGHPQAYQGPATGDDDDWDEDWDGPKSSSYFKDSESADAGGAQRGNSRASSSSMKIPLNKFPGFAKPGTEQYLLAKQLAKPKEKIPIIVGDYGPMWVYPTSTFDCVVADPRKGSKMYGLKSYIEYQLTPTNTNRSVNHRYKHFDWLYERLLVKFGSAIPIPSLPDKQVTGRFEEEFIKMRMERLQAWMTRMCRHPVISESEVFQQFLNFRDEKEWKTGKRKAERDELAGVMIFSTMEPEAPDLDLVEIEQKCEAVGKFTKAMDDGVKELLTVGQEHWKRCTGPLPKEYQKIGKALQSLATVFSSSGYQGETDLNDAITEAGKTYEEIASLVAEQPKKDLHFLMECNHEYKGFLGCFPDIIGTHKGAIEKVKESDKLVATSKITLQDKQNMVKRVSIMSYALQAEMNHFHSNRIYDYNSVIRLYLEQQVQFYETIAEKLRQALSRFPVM
active: [12] -0.309
inactive: [1] 0.018 | [2] -0.031 | [3] -0.002 | [4] 0.03 | [5] 0.048 | [6] 0.006 | [7] 0.041 | [8] -0.027 | [9] -0.099 | [10] 0.007 | [11] -0.125 | [13] 0.04 | [14] -0.02 | [15] -0.018 | [16] -0.021 | [17] -0.006 | [18] 0.025 | [19] 0.009 | [20] -0.137

THRAP3 (UniProt Q9Y2W1)
Chain of UniProt Q9Y2W1 (Q9Y2W1 whole entry, looked up): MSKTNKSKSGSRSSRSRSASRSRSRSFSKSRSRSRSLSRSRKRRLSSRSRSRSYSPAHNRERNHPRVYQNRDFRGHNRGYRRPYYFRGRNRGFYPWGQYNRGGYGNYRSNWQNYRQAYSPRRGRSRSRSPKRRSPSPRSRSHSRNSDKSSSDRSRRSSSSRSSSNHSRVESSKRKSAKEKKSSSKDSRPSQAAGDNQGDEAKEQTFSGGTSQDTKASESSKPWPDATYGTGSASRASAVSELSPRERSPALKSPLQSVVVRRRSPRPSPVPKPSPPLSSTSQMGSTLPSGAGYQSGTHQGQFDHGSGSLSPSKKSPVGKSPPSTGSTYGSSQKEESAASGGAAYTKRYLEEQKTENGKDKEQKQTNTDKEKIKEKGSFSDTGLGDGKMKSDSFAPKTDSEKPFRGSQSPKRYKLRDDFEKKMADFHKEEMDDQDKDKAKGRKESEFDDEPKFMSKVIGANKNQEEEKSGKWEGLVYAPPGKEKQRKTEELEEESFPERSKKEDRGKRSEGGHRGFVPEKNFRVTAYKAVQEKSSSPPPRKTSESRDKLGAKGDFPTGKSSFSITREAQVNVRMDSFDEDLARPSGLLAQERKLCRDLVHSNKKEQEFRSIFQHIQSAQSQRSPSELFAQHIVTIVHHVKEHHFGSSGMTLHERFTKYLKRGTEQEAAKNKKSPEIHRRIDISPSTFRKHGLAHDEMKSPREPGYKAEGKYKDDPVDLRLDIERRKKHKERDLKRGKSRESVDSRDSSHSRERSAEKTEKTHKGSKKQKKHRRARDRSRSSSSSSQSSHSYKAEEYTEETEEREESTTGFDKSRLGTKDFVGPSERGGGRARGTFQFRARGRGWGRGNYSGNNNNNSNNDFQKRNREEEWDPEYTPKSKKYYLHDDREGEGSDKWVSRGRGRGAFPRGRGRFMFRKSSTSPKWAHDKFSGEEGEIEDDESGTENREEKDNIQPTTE
inactive: [1] -0.008 | [2] 0.004 | [3] -0.056 | [4] -0.035 | [5] 0.109 | [6] 0.063 | [7] -0.01 | [8] 0.197 | [9] 0.093 | [10] -0.099 | [11] 0.03 | [12] 0.098 | [13] -0.137 | [14] -0.093 | [15] -0.013 | [16] 0.101 | [17] -0.026 | [18] -0.007 | [19] 0.025 | [20] -0.058

STOM (UniProt P27105)
Chain of UniProt P27105 (P27105 whole entry, looked up): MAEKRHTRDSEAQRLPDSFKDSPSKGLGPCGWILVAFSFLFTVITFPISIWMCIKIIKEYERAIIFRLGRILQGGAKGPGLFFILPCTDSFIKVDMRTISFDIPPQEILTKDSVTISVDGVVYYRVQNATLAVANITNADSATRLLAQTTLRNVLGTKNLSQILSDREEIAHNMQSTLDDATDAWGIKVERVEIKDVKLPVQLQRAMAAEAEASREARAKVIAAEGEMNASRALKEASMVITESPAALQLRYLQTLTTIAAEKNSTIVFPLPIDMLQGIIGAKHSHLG
active: [20] 0.317
inactive: [1] -0.035 | [2] 0.025 | [3] -0.041 | [4] -0.002 | [5] 0.007 | [6] 0.01 | [7] -0.053 | [8] -0.092 | [9] 0.005 | [10] -0.017 | [11] 0.087 | [12] 0.096 | [13] -0.08 | [14] -0.006 | [15] 0.009 | [16] -0.164 | [17] -0.057 | [18] -0.065 | [19] 0.085

SRP68 (UniProt Q9UHB9)
Chain of UniProt Q9UHB9 (Q9UHB9 whole entry, looked up): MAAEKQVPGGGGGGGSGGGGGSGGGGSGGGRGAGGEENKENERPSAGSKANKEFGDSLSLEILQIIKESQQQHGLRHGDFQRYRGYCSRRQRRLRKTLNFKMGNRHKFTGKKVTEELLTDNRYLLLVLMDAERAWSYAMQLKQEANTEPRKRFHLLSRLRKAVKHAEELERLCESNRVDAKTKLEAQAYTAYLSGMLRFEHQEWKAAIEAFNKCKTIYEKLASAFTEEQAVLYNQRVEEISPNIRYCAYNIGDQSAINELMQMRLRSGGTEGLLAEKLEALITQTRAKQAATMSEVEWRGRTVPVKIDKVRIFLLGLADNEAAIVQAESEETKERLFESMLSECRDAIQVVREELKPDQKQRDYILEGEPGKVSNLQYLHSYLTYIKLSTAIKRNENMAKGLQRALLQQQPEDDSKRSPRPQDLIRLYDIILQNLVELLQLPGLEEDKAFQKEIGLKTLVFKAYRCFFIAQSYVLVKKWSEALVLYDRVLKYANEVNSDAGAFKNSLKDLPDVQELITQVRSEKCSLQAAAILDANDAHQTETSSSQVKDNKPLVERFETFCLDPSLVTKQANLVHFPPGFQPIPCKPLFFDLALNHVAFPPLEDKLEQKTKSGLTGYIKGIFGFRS
inactive: [1] 0.028 | [2] -0.062 | [3] 0 | [4] 0.018 | [5] 0.125 | [6] 0.063 | [7] 0.091 | [8] 0.064 | [9] 0.075 | [10] 0.078 | [11] -0.077 | [13] 0.079 | [14] 0.094 | [15] -0.093 | [16] -0.024 | [17] 0.019 | [18] 0.048 | [19] 0.133 | [20] -0.18
active: [12] -0.487

SSR4 (UniProt P51571)
Chain of UniProt P51571 (P51571 whole entry, looked up): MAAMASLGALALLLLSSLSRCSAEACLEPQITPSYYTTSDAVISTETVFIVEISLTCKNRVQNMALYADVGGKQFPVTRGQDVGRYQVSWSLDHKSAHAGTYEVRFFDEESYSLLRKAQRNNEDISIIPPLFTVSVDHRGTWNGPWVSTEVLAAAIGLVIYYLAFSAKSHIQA
inactive: [1] -0.004 | [2] 0.012 | [3] 0.064 | [4] 0.039 | [5] -0.046 | [6] -0.014 | [7] 0.081 | [8] -0.035 | [9] 0.03 | [10] -0.052 | [11] 0.004 | [12] -0.01 | [13] -0.004 | [14] 0.029 | [15] 0.06 | [16] 0.002 | [17] -0.022 | [18] 0.015 | [19] -0.028 | [20] 0.045

TECR (UniProt Q9NZ01)
Chain of UniProt Q9NZ01 (Q9NZ01 whole entry, looked up): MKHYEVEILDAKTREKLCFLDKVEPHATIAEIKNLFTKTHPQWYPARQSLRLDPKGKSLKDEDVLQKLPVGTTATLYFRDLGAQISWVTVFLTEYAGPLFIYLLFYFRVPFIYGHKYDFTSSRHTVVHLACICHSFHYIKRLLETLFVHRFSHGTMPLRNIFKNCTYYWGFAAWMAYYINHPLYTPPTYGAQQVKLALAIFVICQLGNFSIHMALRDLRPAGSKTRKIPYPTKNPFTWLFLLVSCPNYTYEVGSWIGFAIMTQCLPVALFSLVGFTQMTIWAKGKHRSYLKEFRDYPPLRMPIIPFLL
inactive: [1] -0.017 | [2] -0.034 | [3] 0.031 | [4] 0.069 | [5] -0.043 | [6] 0.021 | [7] 0.113 | [8] -0.084 | [9] 0.011 | [10] 0.007 | [11] -0.116 | [13] 0.015 | [14] 0.026 | [15] 0.021 | [16] -0.085 | [17] 0.042 | [18] 0.043 | [19] -0.063
active: [12] -0.24 | [20] -0.347

SPG21 (UniProt Q9NZD8)
Chain of UniProt Q9NZD8 (Q9NZD8 whole entry, looked up): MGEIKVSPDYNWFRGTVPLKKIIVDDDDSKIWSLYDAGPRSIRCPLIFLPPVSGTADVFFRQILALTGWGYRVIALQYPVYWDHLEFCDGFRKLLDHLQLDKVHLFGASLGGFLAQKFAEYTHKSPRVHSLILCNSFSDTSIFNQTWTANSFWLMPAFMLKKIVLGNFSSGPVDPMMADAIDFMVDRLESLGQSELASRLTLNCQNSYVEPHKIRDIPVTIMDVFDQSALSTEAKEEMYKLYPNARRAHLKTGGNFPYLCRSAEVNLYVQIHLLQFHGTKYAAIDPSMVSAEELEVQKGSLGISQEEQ
inactive: [1] -0.108 | [2] -0.157 | [3] -0.003 | [4] 0.057 | [5] 0.016 | [6] 0.044 | [7] -0.044 | [8] 0.057 | [9] -0.014 | [10] 0.026 | [11] -0.082 | [13] 0.065 | [15] -0.013 | [16] 0.037 | [17] 0.018 | [18] 0.123 | [19] -0.098 | [20] -0.21
active: [12] -0.615 | [14] 0.315

SP1 (UniProt P08047)
inactive: [1] 0.023 | [2] -0.068 | [3] -0.067 | [4] -0.033 | [5] 0.034 | [6] -0.017 | [7] -0.069 | [8] -0.018 | [9] -0.114 | [10] 0.011 | [11] 0.047 | [12] 0.102 | [13] 0 | [14] -0.032 | [15] 0.007 | [16] -0.003 | [17] -0.042 | [18] -0.005 | [19] 0.006 | [20] -0.063

SNX5 (UniProt Q9Y5X3)
Chain of UniProt Q9Y5X3 (Q9Y5X3 whole entry, looked up): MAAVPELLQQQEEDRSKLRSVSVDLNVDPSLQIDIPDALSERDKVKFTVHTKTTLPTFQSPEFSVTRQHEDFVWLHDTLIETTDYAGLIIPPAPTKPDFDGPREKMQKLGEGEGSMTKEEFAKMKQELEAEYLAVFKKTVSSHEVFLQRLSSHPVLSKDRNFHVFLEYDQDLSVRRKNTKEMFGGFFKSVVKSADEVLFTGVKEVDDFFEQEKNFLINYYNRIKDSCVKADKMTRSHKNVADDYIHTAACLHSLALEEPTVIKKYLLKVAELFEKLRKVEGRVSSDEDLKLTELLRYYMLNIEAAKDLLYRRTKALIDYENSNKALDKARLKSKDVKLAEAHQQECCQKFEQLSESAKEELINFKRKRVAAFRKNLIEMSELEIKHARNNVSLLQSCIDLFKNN
active: [20] -0.289
inactive: [1] 0.001 | [2] 0.015 | [3] 0.009 | [4] 0.039 | [5] -0.074 | [6] 0.009 | [7] 0.035 | [8] -0.031 | [9] 0.013 | [10] 0.04 | [11] -0.136 | [12] -0.129 | [13] 0.076 | [14] 0.05 | [15] -0.026 | [16] -0.099 | [17] 0.027 | [18] 0.069 | [19] -0.001

SNW1 (UniProt Q13573)
inactive: [1] -0.035 | [2] 0.041 | [3] -0.017 | [4] 0 | [5] 0.074 | [6] -0.04 | [7] -0.017 | [8] -0.045 | [9] -0.041 | [10] -0.02 | [11] 0.094 | [12] 0.078 | [13] -0.052 | [14] -0.012 | [15] 0.03 | [16] 0.044 | [17] -0.027 | [18] -0.047 | [19] 0 | [20] 0.078

TIAL1 isoform 2 (UniProt Q01085)
Chain of UniProt Q01085 (Q01085 whole entry, looked up): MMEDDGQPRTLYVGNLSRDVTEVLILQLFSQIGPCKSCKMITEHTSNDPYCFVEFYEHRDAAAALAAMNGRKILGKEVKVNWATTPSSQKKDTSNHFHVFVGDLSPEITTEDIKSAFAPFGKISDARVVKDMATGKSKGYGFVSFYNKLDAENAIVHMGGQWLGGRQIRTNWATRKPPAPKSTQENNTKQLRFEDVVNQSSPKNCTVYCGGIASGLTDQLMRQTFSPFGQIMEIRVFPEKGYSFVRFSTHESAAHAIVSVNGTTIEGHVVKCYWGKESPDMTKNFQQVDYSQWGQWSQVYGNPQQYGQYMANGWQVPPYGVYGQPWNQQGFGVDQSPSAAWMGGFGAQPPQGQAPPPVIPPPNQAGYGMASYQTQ
inactive: [1] -0.009 | [2] 0.015 | [3] -0.019 | [4] 0.08 | [5] 0.005 | [6] 0.023 | [7] 0.002 | [8] -0.007 | [9] -0.022 | [10] -0.021 | [11] 0.042 | [12] -0.042 | [13] 0.006 | [14] 0.001 | [15] 0.01 | [16] 0.026 | [17] -0.056 | [18] -0.019 | [19] -0.063 | [20] -0.03

TLK1 (UniProt Q9UKI8)
inactive: [1] 0.062 | [2] -0.009 | [3] 0.018 | [4] 0.011 | [5] 0.012 | [6] 0.008 | [7] 0.019 | [8] -0.053 | [9] 0.078 | [10] 0.079 | [11] 0.017 | [12] -0.088 | [13] 0.02 | [14] -0.018 | [15] 0.01 | [16] -0.054 | [17] 0.033 | [18] 0.026 | [19] -0.086 | [20] -0.037

SRPRA (UniProt P08240)
Chain of UniProt P08240 (P08240 whole entry, looked up): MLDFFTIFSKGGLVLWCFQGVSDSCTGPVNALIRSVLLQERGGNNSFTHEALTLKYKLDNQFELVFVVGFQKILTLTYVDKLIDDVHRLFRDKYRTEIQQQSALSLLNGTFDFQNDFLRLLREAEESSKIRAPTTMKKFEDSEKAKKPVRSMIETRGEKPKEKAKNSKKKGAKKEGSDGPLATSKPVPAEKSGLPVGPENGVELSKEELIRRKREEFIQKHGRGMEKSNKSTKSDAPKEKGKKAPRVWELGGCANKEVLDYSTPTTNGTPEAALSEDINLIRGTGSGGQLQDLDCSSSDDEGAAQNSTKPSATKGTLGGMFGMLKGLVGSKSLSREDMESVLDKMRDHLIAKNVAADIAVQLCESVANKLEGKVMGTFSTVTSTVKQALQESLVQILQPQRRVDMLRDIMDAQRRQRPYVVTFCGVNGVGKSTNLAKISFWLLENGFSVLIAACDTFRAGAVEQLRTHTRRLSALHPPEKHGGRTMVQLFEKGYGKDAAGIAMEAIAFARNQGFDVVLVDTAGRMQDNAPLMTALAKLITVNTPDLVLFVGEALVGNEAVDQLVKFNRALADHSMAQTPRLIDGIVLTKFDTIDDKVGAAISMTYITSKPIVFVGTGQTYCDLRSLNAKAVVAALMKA
inactive: [1] 0.089 | [2] -0.06 | [3] 0.018 | [4] 0.047 | [5] 0 | [6] 0.038 | [7] 0.069 | [8] 0.001 | [9] 0.018 | [10] 0.04 | [11] -0.116 | [12] -0.107 | [13] 0.007 | [14] 0.02 | [15] -0.07 | [16] -0.036 | [17] 0.032 | [18] -0.002 | [19] -0.055 | [20] 0.009

STARD9 (UniProt Q9P2P6)
active: [19] 0.507
inactive: [1] -0.29 | [2] 0.01 | [3] -0.07 | [4] -0.048 | [5] 0.144 | [6] -0.161 | [7] 0.029 | [8] -0.035 | [9] -0.046 | [10] -0.017 | [11] -0.024 | [12] 0.238 | [13] -0.029 | [14] 0.022 | [15] 0.064 | [16] 0.008 | [17] 0.075 | [18] 0.015 | [20] -0.098
